JMJD2A Tudor inh: qHTS Assay for Inhibitors of JMJD2A-Tudor Domain; AID 504339, 2011; hit rate 4.4% among 390,000; AlphaScreen JMJD2A-Tudor / H3K4me3 peptide binding; Lysine-specific demethylase 4A (Homo sapiens), O75164; Potency, µM (highest dose often 114 µM), inactives show at the highest dose activity change, negative = inhibition, most hits filed as inhibitors; also: % is scaled to controls: 0 for no effect and ±100 for the full control effect; nearly all actives have a fitted effect of over 50% in size
Sfp inh: qHTS Assay for Inhibitors of Bacillus subtilis Sfp phosphopantetheinyl transferase (PPTase); 4'-phosphopantetheinyl transferase ffp (Bacillus subtilis), Q9F4F7; Biochemical Sfp PPTase activity, qHTS; Potency, µM, without a hit: largest response in the series, negative = inhibition, usual class: inhibitors; hit rate 3.5% among 310,000;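 also: the enzyme is Sfp with the accession as filed and its product quenches rhodamine fluorescence; 0% = enzyme reaction without inhibitor and -100% = no enzyme wells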
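Sfp 15 nM + cpd, 15 min RT; start w/ rhodamine-CoA 5 uM, BHQ-2-YbbR 12.5 uM (final); 50 mM Hepes pH 7.6, 10 mM MgCl2, 0.01% NP-40, 0.01% BSA; read 525/598 nm at 0 and 30 min.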
BAZ2B block: qHTS Assay for Inhibitors of BAZ2B; Bromodomain adjacent to zinc finger domain protein 2B (Homo sapiens), Q9UIF8; AlphaScreen BAZ2B-H3K14Ac peptide displacement; Potency, µM (series often up to 114 µM), inactives show at the highest dose activity change, negative = inhibition, usual class: inhibitors; hit rate 4.4% among 360,000; AID 504333, 2011; also: % is scaled to controls: 0 for no effect and ±100 for the full control effect; nearly all actives have a fitted effect of over 60% in size
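AlphaScreen displacement: compounds (up to 110uM) incubated 30 min at room temperature with a preformed 50 nM BAZ2B/50 nM biotinylated H3K14Ac peptide complex in PBS pH 7.4 with Tween-20. Donor and acceptor beads at 10 ug/mL final added, 20 min light-protected before reading.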
G9a block: qHTS Assay for Inhibitors of Histone Lysine Methyltransferase G9a; AID 504332, 2011; Potency, µM (series often up to 102 µM), without a hit: at the highest dose activity, negative = inhibition, most hits filed as inhibitors; G9a H3K9 monomethylation, AlphaScreen, 2 h; Histone-lysine N-methyltransferase EHMT2 (Homo sapiens), Q96KQ7; hit rate 8.8% among 350,000; also: % is scaled to controls: 0 for no effect and ±100 for the full control effect; nearly all actives have a fitted effect of over 75% in size
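Compounds were preincubated with 20 nM G9a for 15 min, after which biotinylated H3K9 peptide (500 nM) and SAM (20 uM) started a 2 h room-temperature reaction. Monomethylated product was quantified by antibody-based AlphaScreen chemiluminescence.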
HP1b binding inh: HTS for Inhibitors of HP1-beta Chromodomain Interactions with Methylated Histone Tails; Chromobox protein homolog 1 (Homo sapiens), P83916; AlphaScreen HP1-beta / biotin-H3K9me3 peptide binding; Potency, µM (top dose mostly 114 µM), for inactives: top-dose activity change, negative = inhibition, most hits filed as inhibitors; hit rate 0.56% among 390,000; also: nearly all actives have a fitted effect of over 70% in size
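AlphaScreen: HP1-beta (50 nM) preformed 30 min with biotin-H3(1-18)K9me3 peptide (50 nM) in PBS pH 7.4, 0.01% Tween-20. Compound added for 30 min at RT, then streptavidin donor/nickel chelate acceptor beads (10 ug/mL) for 30 min.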
* marks the source's active call; other numbers are inactive results; ! = not active in a repeat; [ ] = remark or other dose. This is a sample that favours compounds with a hit; in the whole collection about 12% have one here. Calls follow the shape of the dose curve; as a rule, active = well fitted curve in the direction sought with a large enough effect; inconclusive = small, poorly fitted or top-dose-only effect, or another doubt; inactive = no such curve, though single readings can be large; an effect the other way counts as inactive or inconclusive. Potency is read from the fitted curve at half-maximal effect.

Results for COC(=O)N(c1ccccc1)P1(=S)OCCO1 ?
JMJD2A Tudor inh: inconclusive; Sfp inh: 5.6µM*; BAZ2B block: 55%; G9a block: 46%[59 µM]; HP1b binding inh: -22%

What do the screens show for `Nc1c(C(=O)Nc2ccc(F)c(Cl)c2)sc2nc3c(cc12)N1CCC3CC1`?
JMJD2A Tudor inh: inconclusive; BAZ2B block: -17%; G9a block: 8.9µM*; HP1b binding inh: 63%

How did CCCCCCCCCc1ccc(O)cc1 do in these assays?
Sfp inh: 11%

What do the screens show for `O=C1NC(=O)C(=Cc2ccc(-c3cc(Cl)ccc3[N+](=O)[O-])o2)C(=O)N1`?
JMJD2A Tudor inh: 25µM*; Sfp inh: -102%; BAZ2B block: 45µM*; G9a block: 4µM*; HP1b binding inh: inconclusive

Results for FC(F)(F)c1ccc2c(c1)NP(=S)(N1CCOCC1)c1nccn1-2 (centres undefined) ?
JMJD2A Tudor inh: -11%; Sfp inh: 16%; BAZ2B block: 9%; G9a block: inconclusive; HP1b binding inh: 25%

How did Cc1onc(-c2c(Cl)cccc2Cl)c1/C(N)=N/OC(=O)N(C)C do in these assays?
JMJD2A Tudor inh: -16%; Sfp inh: 9%; BAZ2B block: 0%; G9a block: -1%; HP1b binding inh: -20%

What do the screens show for `N#CC(C#N)=Cc1ccc(O)c(O)c1`?
JMJD2A Tudor inh: inconclusive; Sfp inh: 40µM*; BAZ2B block: 79µM*; G9a block: 8.4µM*; HP1b binding inh: 3%

What do the screens show for `COC(=O)c1ccccc1OP(=O)(c1cccc([N+](=O)[O-])c1)c1cccc([N+](=O)[O-])c1`?
JMJD2A Tudor inh: -22%; Sfp inh: 6%; BAZ2B block: inconclusive; HP1b binding inh: inconclusive

How did C=CCn1c(O)c(C(CC)=Nc2cccc(C(=O)O)c2)c(=O)[nH]c1=O do in these assays?
JMJD2A Tudor inh: -10%; Sfp inh: -9%; BAZ2B block: -30%; G9a block: inconclusive; HP1b binding inh: 50%

How did Cc1nc2ccc(Br)cc2c(=O)n1-c1ccc([N+](=O)[O-])c(C(F)(F)F)c1 do in these assays?
JMJD2A Tudor inh: -22%; Sfp inh: -14%; BAZ2B block: 5%; G9a block: 18%[0.501 µM]; HP1b binding inh: -21%

How did Cc1ccc(S(=O)(=O)CC(=O)c2cc(C)c(OC(=O)N(C)C)c(C)c2)cc1 do in these assays?
JMJD2A Tudor inh: -10%; Sfp inh: 11%; BAZ2B block: -13%; G9a block: -5%; HP1b binding inh: 47%

Results for COC(=O)C1=C(c2ccccc2)C[C@@H]2CC[C@H]1N2C(=O)N1CCC(O)CC1 ?
JMJD2A Tudor inh: -2%; HP1b binding inh: 26%

What do the screens show for `O=[N+]([O-])c1ccccc1CNCCc1c[nH]c2ccccc12`?
JMJD2A Tudor inh: 22µM*; Sfp inh: -10%; BAZ2B block: 50µM*; HP1b binding inh: inconclusive

What do the screens show for `CCc1ccc(CNCCc2ccc(F)cc2)cc1`?
JMJD2A Tudor inh: 2%; Sfp inh: inconclusive; BAZ2B block: 27%; G9a block: -2%[59 µM]; HP1b binding inh: 27%

What do the screens show for `COc1ccccc1C(=O)C1CCCN(Cc2cnc(C)s2)C1` (centres undefined)?
JMJD2A Tudor inh: -18%; Sfp inh: 13%; BAZ2B block: inconclusive; G9a block: -30%; HP1b binding inh: 19%

What do the screens show for `CC(C)COP(=O)(c1ccc(N(C)C)cc1)C(Nc1ccccc1)c1ccccc1` (centres undefined)?
JMJD2A Tudor inh: -35%[57.1 µM]; Sfp inh: -6%; BAZ2B block: inconclusive; G9a block: inconclusive; HP1b binding inh: 48%

How did Oc1ccc2c3c1OC1c4oc5ccccc5c4C[C@@]4(O)[C@@H](C2)N(CC2CC2)CC[C@]314 (some centres undefined) do in these assays?
JMJD2A Tudor inh: -29%; HP1b binding inh: 11%

How did CCOc1cc(CN2CCN(C(=O)Cc3ccccc3)CC2)ccc1OC do in these assays?
JMJD2A Tudor inh: 28µM*; Sfp inh: -13%; BAZ2B block: 56µM*; HP1b binding inh: inconclusive

Results for Cc1ccc(/C=C2/C(=O)NC(=O)N(C)C2=O)cc1 ?
JMJD2A Tudor inh: -14%; Sfp inh: inconclusive; BAZ2B block: -33%; G9a block: -26%[59 µM]; HP1b binding inh: 20%

What do the screens show for `CCCCn1c(C)c(C(=O)OCC)c2c(CN3CCCC3)c(O)ccc21`?
JMJD2A Tudor inh: -31%; Sfp inh: -6%; BAZ2B block: -35%; G9a block: 40µM*; HP1b binding inh: 6%

How did COc1cc2[nH]c(=O)n(CCCCCC(=O)N3CCN(c4cccc(C(F)(F)F)c4)CC3)c(=O)c2cc1OC do in these assays?
JMJD2A Tudor inh: inconclusive; BAZ2B block: -13%; G9a block: -28%[59 µM]; HP1b binding inh: -2%

How did CCOC(=O)c1c(C)n(COCCO)c2ccc(O)cc12 do in these assays?
JMJD2A Tudor inh: -13%; Sfp inh: 0%; BAZ2B block: 7%; G9a block: -6%; HP1b binding inh: 13%

What do the screens show for `c1cc2c(cc1CCNC1C3CC4CC(C3)CC1C4)OCO2` (centres undefined)?
JMJD2A Tudor inh: 4µM*; Sfp inh: -5%; BAZ2B block: inconclusive; G9a block: 25µM*; HP1b binding inh: -22%

Results for COCCCN=Cc1c(O)[nH]c(=S)[nH]c1=O ?
JMJD2A Tudor inh: -6%; Sfp inh: 9%; BAZ2B block: -1%; G9a block: 6%; HP1b binding inh: 87%

Results for COc1ccc(OCCOc2cccc(C=C3C(=O)NC(=O)NC3=O)c2)cc1 ?
Sfp inh: -86%; BAZ2B block: -36%; G9a block: inconclusive

What do the screens show for `CC(C)CN1CCN(Cc2cccc3c2OCO3)CC1CCO` (centres undefined)?
JMJD2A Tudor inh: -1%; Sfp inh: 15%; BAZ2B block: -16%; G9a block: -38%; HP1b binding inh: 30%

How did O=C1CN(O)C(c2ccccc2Cl)=c2cc(Br)ccc2=N1 do in these assays?
JMJD2A Tudor inh: -7%; Sfp inh: 4%; BAZ2B block: 3%; G9a block: 14%; HP1b binding inh: 31%

Results for CC1=C(O)C(=O)C=C2C1=CC=C1C2(C)CCC2(C)C3CC(C)(C(=O)O)CCC3(C)CCC12C (centres undefined) ?
JMJD2A Tudor inh: 20µM*; HP1b binding inh: inconclusive

How did Brc1c(NC2=NCCN2)ccc2nccnc12 do in these assays?
Sfp inh: -8%; BAZ2B block: 1%; G9a block: 19µM*!

How did COc1ccc(CC2(CCc3ccccn3)C(=O)NC(=O)N(c3ccccc3C)C2=O)cc1OC (centres undefined) do in these assays?
JMJD2A Tudor inh: -10%; Sfp inh: -2%; BAZ2B block: -8%; G9a block: 4%[12.7 µM]; HP1b binding inh: 25%

What do the screens show for `CCCN1[C@H](C(=O)OC)C[C@@H]2CC[C@@H](O)C[C@@H]21`?
Sfp inh: 19%

What do the screens show for `Cc1ccc2[nH]c(=S)n(-c3cccnc3)c(=O)c2c1`?
JMJD2A Tudor inh: inconclusive; Sfp inh: -3%; BAZ2B block: 1%; G9a block: 45µM*; HP1b binding inh: 20%
